F-actin modifier = modifiers of F-actin cytoskeleton organization, primary screen, imaging, HUVEC, phalloidin staining, high-content imaging. HUVEC TNFa F-actin phalloidin imaging. AID 836, 2007. inhibition, % at 2 µM. 0.18% of 91,000 active;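 active = inhibition above the batch mean plus 3 SD and confirmed as a hit by visual image inspection, cut at about 30% in these data, passing the limit was not always enough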
GALR2 blocker = GALR2 antagonists in receptor-expressing cells, primary screen. AID 828, 2007. 0.39% of 140,000 active. antagonist mode. inhibition, % at 4 µM. Galanin receptor type 2 (Homo sapiens), O43603; in the data active = inhibition above about 27%;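 also: cells stimulated with galanin 1-16 at roughly its EC80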
S1P2 antag = human S1P2 receptor antagonists, primary screen, cell-based | inhibition, % at 5 µM | 0.21% of 97,000 active | cell-based S1P2 antagonist assay, inhibition at 5 uM | AID 736, 2007 | Sphingosine 1-phosphate receptor 2 (Homo sapiens), O95136; in the data active = inhibition above about 45%;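 also: CRE beta-lactamase reporter cells expressing human S1P2 stimulated with S1P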
Target sequence (O95136 whole entry, looked up): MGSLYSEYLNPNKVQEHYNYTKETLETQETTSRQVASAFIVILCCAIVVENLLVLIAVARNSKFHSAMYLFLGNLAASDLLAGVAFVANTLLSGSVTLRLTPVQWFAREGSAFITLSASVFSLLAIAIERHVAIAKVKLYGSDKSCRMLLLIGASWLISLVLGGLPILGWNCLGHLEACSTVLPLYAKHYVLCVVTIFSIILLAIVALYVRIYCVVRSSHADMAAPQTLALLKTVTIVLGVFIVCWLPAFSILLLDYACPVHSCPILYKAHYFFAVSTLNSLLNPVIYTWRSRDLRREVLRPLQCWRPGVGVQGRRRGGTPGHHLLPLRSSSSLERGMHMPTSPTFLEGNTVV
GALR2 ag = GALR2 receptor agonists, primary screen, cell-based | GALR2-expressing cells, agonist activation read-out | 0.48% of 140,000 active | activation, % (concentration not given with the values); in the data active = activation above about 5%, passing the limit was not always enough
S1P2 agonist = S1P2 receptor agonists, primary screen, cell-based; activation, % at 4.5 µM; S1P2-expressing cell line, agonist reporter read-out; AID 729, 2007; 0.46% of 97,000 active; in the data active = activation above about 16%
Hits are given with their value; 0 = inactive; - = not tested or not shown. A selection: hits, their analogues and other compounds. The true share with any hit is near 1.3%.

SMILES | F-actin modifier | GALR2 blocker | S1P2 antag | GALR2 ag | S1P2 agonist
COc1ccc(NC(=O)c2oc3ccccc3c2C)c(OC)c1 | 0 | 0 | 0 | 0 | 0
CCCOC(=O)c1[nH]c2c(c1C)C(=O)CC(c1ccc(OC)c(OC)c1)C2 (stereo unspecified) | - | 0 | - | 5.2 | -
CCCCOP(=O)(OCCCC)C1(NS(=O)(=O)c2ccccc2)C=CC(=O)c2ccccc21 (stereo unspecified) | - | 0 | 0 | 0 | 0
Cn1c(N)c(C(=O)COC(=O)CSc2ccc(Cl)cc2)c(=O)n(C)c1=O | - | 0 | - | 0 | -
Cc1ccc(NC(=O)CN(C)S(=O)(=O)c2ccc(Br)s2)cc1F | - | 0 | - | 0 | -
CC(C)CCNc1nc(-c2ccco2)c2c(c1C#N)CCCC2 | 0 | 0 | 0 | 0 | 37
CCOC(=O)C1=C(O)/C(=C/c2ccc(OCC(=O)O)c(OCC)c2)SC1=Nc1ccc(OC)cc1 | - | 0 | - | 0 | -
COC(=O)c1ccccc1NC(=O)CN(c1cc(OC)ccc1OC)S(C)(=O)=O | 0 | 0 | 0 | 0 | 0
Cn1c(-c2sc(=S)n(-c3ccccc3)c2N)nc2ccccc21 | 0 | 0 | 0 | 0 | 32
O=C(c1cc(-c2ccncc2)nc2ccc(Br)cc12)N1CCN(c2ccccn2)CC1 | 84 | 0 | 0 | 0 | 0
CCN(CC)c1ccc2c(C)c(-c3ccc(N)cc3)c(=O)oc2c1 | - | 0 | - | 0 | -
N#CCN1CCN(CC(=O)Nc2cccc3ccccc23)CC1 | 0 | 0 | 0 | 0 | 760
COc1cc2c(cc1OC)-c1cc(N3CCCCCC3)nc(=O)n1CC2 | 0 | 0 | 0 | 0 | 36
O=S(=O)(Cc1ccc(Cl)cc1)NCC1CCCO1 (stereo unspecified) | 0 | 0 | 0 | 0 | 63
CC(C)/C=N/NC(=O)c1ccc(Cl)cc1 | - | 0 | - | 0 | -
CCOC(=O)c1cnc(-n2nc(C)cc2C)nc1NC1CCCCC1 | 0 | 0 | 91 | 0 | 0
O=C(O)c1ccc(-c2ccc(Cl)cc2Cl)o1 | 0 | 0 | 0 | 0 | 0
COc1cc2c(cc1OC)-c1cc(NC3CCCCCC3)nc(=O)n1CC2 | 0 | 0 | 0 | 0 | 42
Cc1cc(C)n2nc(S(=O)(=O)N(C)c3ccccc3)nc2n1 | 0 | 0 | 0 | 0 | 52
O=C(NCCN1CCN(c2ccccc2F)CC1)C1CC(=O)N(C2CCCC2)C1 (stereo unspecified) | 0 | 0 | 0 | 0 | 21
O=C(CSc1nc2c(c(=O)n1-c1ccc(Cl)cc1)SCC2)N1CCOCC1 | 0 | 0 | 0 | 0 | 21
CN(C)c1ccc(/C=C2\SC(=O)N(CC(O)Cn3c4ccccc4c4ccccc43)C2=O)cc1 (stereo unspecified) | - | 0 | - | 0 | -
C=CCn1c(=O)c(C#N)cc2c(=O)n3ccccc3nc21 | 0 | 0 | 0 | 21 | 60
Cc1nc2c(-c3ccc(F)cc3)c(C)nn2c(C)c1CCC(=O)N1CCN(c2ccc(F)cc2)CC1 | 0 | 0 | 0 | 0 | 0
Cc1cc(-n2c(C)cc(C(=O)CSc3ncnc4ccccc34)c2C)no1 | 0 | 0 | 60 | 0 | 0
SMILES | F-actin modifier | GALR2 blocker | S1P2 antag | GALR2 ag | S1P2 agonist
CC1=CC(C)(C)N(C(=O)CSc2nnc(C)s2)c2ccc(C)cc21 | 0 | 0 | 0 | 0 | 0
O=C(O)C1CCCCC1C(=O)Nc1cc(Cl)ccc1Cl (stereo unspecified) | 37 | 0 | 0 | 0 | 0
CC(C)N1C(=O)S/C(=C/c2cccnc2)C1=O | 0 | 0 | 0 | 0 | 0
COC(=O)c1c(C)[nH]c(C(=O)/C=C/c2ccccc2)c1C | - | 0 | - | 6.2 | -
Cc1ccccc1-n1c(=O)c(C#N)cc2c(=O)n3ccccc3nc21 | 0 | 0 | 0 | 74 | 63
COc1ccc(OCC(=O)Nc2cccc(C(=O)Nc3ccccc3C(=O)O)c2)cc1 | - | 0 | - | 0 | -
Cc1cc(-n2c(C)cc(C(=O)CSc3nnc4sc5ccccc5n34)c2C)no1 | 0 | 0 | 0 | 0 | 0
N#CC1=C(N)OC2=C(CCc3ccccc32)C1c1ccccc1 (stereo unspecified) | - | 0 | - | 5.0 | -
CC(=O)c1ccc(NC(=S)N(C)C2CCN(C)CC2)cc1 | - | 0 | - | 0 | -
CC(C)Cn1c(N)c(C(=O)COC(=O)c2ccc3c(c2)OCCO3)c(=O)n(C)c1=O | 0 | 0 | 0 | 0 | 0
C[N+]1=C(/C=C/Nc2ccccc2Cl)C(C)(C)c2ccccc21 | - | 0 | - | 0 | -
CCOC(=O)c1cc(-c2ccc3c(c2)OCCO3)nc2c1c(C)nn2CCC#N | 0 | 0 | 0 | 7.1 | 0
COc1cc2c(cc1OC)C(c1ccc(-c3ccc(Cl)cc3Cl)o1)=NCC2 | 0 | 0 | 0 | 0 | 34.4
CSc1ccccc1N=CC1=C(O)CC(C)(C)CC1=O | 0 | 36 | 0 | 0 | 0
O=C(/C=C(/c1ccc(Cl)cc1)n1cncn1)c1ccccc1 | - | 0 | - | 0 | -
COc1cc(OC)c(-c2nnc(-c3ccc(OC)c(OC)c3OC)o2)cc1OC | 0 | 0 | 0 | 0 | 16.2
Cc1sc2nc(SCc3ccccc3)n(Cc3ccco3)c(=O)c2c1C | 0 | 0 | 0 | 0 | 0
Nc1c(-c2cccc(Cl)c2)cnn1-c1cccc(C(F)(F)F)c1 | 0 | 0 | 0 | 0 | 0
Cn1c(=O)[nH]c(=O)c2[nH]c(N(Cc3ccccc3)Cc3ccccc3)nc21 | 0 | 0 | 56 | 0 | 0
CCCN(CC1CC1)c1nc(N)c(C#N)c(CC#N)c1C#N | 0 | 0 | 0 | 0 | 16.5
Cc1cc(OCc2ccc(C(=O)NN=C3CCCC3)cc2)ccc1Cl | - | 0 | - | 0 | -
N#Cc1c(NCCN)nc(-c2ccco2)c2c1CCCC2 | 0 | 0 | 0 | 0 | 20
Cc1ccc(C(=O)NC(N2CCCC2)C(Cl)(Cl)Cl)cc1 (stereo unspecified) | 0 | 0 | 0 | 0 | 0
O=C(c1cccn2c(=O)c3cc(Br)ccc3nc12)N1CCN(c2ccccn2)CC1 | - | 0 | 0 | 0 | 0
CC(C)c1ccc(Nc2cnn(C34CC5CC(CC(CC(=O)O)(C5)C3)C4)c(=O)c2Cl)cc1 | - | 0 | 0 | 0 | 0
SMILES | F-actin modifier | GALR2 blocker | S1P2 antag | GALR2 ag | S1P2 agonist
COc1ccc(Nc2nc(N)nc(CSc3nnc(C)s3)n2)cc1 | 0 | 0 | 0 | 0 | 0
COC(=O)c1ccc(CSc2nnc(-c3ccncc3)n2Cc2ccccc2)o1 | 76 | 0 | 0 | 0 | 0
O=C(Cn1c(COc2ccccc2)nc2ccccc21)Nc1cc(Cl)cc(Cl)c1 | - | 0 | - | 0 | -
Cn1c(C(=O)N2CCN(c3ncccn3)CC2)cc2c(=O)n(C)c3ccccc3c21 | 0 | 0 | 0 | 0 | 0
Cc1nn(-c2cccc(Cl)c2)c(Cl)c1/C=N/NC(=O)c1cccs1 | - | 0 | - | 5.0 | -
C=C(C)c1cccc(C(C)(C)NC(=O)Nc2ncccn2)c1 | 74 | 0 | 0 | 0 | 0
CCCN1CCC(NC(=O)Nc2ccc(OC)c(OC)c2)CC1 | 0 | 0 | 0 | 0 | 35
COc1ccc(OC)c(N(CC(=O)Nc2ccccc2)S(C)(=O)=O)c1 | 42 | 0 | 0 | 0 | 0
COc1cc2c(cc1OC)C(c1ccc(-c3cc(Cl)ccc3Cl)o1)=NCC2 | 0 | 0 | 0 | 0 | 38.6
NS(=O)(=O)c1cnccc1Nc1ccc(Cl)c(Cl)c1 | - | 0 | - | 0 | -
O=C(COC(=O)[C@@H]1CC(O)CN1S(=O)(=O)c1ccccc1[N+](=O)[O-])Nc1ccc2ccccc2c1 (stereo partly specified) | - | 0 | - | 0 | -
O=C1C2C3C=CC(CO)(O3)C2C(=O)N1c1ccccc1-c1ccccc1 (stereo unspecified) | - | 76 | - | 0 | -

Compound activity as filed in PubChem BioAssay.
